Data as given in PubChem BioAssay (NCATS).
Inconclusive results are not listed. Activity calls are given as the source filed them. Calls come from the whole dose curve; as a rule, active = well fitted cell-killing curve with a large enough effect; inconclusive = small, poorly fitted or top-dose-only effect, or effect the other way; inactive = no such curve, though single readings can be large or run the other way.

experiment: Quantitative High-Throughput drug screen in 47 multiple myeloma cell lines against the NCATS MIPE library collection: KMS20_JCRB cell viability assay (AID 1918973); details: CellTiter-Glo ATP, 48 h; series mostly up to 45.8 µM; note: nearly all actives have a fitted effect of over 45% in size
How it was run: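 We plated 500 myeloma cells per well, pinned in MIPE 4.0 compounds, and incubated for 48 hours at 37C. ATP was then quantified with CellTiter-Glo, with DMSO and media-only wells defining 100% and 0%.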
Potency is the fitted concentration of half-maximal effect.

Row | SMILES | Potency
1 | C[C@@H]1O[C@@H](O[C@H]2C[C@@H](O)[C@]3(CO)[C@H]4[C@H](O)C[C@]5(C)[C@@H](C6=CC(=O)OC6)CC[C@]5(O)[C@@H]4CC[C@]3(O)C2)[C@H](O)[C@H](O)[C@H]1O | 23.5 nM (active)
2 | CC1=C2C[C@@H]3[C@@H](CC=C4C[C@@H](O)CC[C@@]43C)[C@@H]2CC[C@]12O[C@H]1C[C@H](C)CN[C@H]1[C@H]2C | 46.9 nM (active)
3 | C[C@@H]1[C@@H](CC(C[C@H]2O[C@@H]3O[C@]4(C)CC[C@@H]5[C@H](C)CC[C@@H]([C@H]2C)[C@@]35OO4)C[S+](=O)([O-])c2ccc(COC(=O)N(C)C)cc2)O[C@@H]2O[C@]3(C)CC[C@H]4[C@H](C)CC[C@@H]1[C@@]24OO3 (some centres not stated) | 264 nM (active)
4 | Fc1ccc(C(OCCN2CCN(CCCc3ccccc3)CC2)c2ccc(F)cc2)cc1 | 9350 nM (active)
5 | C=C(C)[C@H]1Cc2c(ccc3c2O[C@@H]2COc4cc(OC)c(OC)cc4[C@@H]2C3=O)O1 | 332 nM (active)
6 | Cc1sc2c(c1C)C(c1ccc(Cl)cc1)=N[C@@H](CC(=O)OC(C)(C)C)c1nnc(C)n1-2 | 1180 nM (active)
7 | COC[C@@H](NC(C)=O)C(=O)NCc1ccccc1 | inactive
8 | CN(C)CCN(C)CCc1ccc(Cl)c(Cl)c1 | inactive
9 | C#CCN(C)[C@H](C)Cc1ccccc1 | inactive
10 | CC(O)(CS(=O)(=O)c1ccc(F)cc1)C(=O)Nc1ccc(C#N)c(C(F)(F)F)c1 (configuration not stated) | 935 nM (active)
11 | CNC(=O)c1ccc(N2C(=S)N(c3ccc(C#N)c(C(F)(F)F)c3)C(=O)C23CCC3)cc1F | 8330 nM (active)
12 | C[C@@H]1[C@@H](C(=O)C[C@H]2O[C@@H]3O[C@]4(C)CC[C@@H]5[C@H](C)CC[C@@H]([C@H]2C)[C@@]35OO4)O[C@@H]2O[C@]3(C)CC[C@H]4[C@H](C)CC[C@@H]1[C@@]24OO3 | 469 nM (active)
